Screening results (PubChem BioAssay)
CRFBP-R2 agonist: agonists of human CRF-binding protein/CRF-R2 receptor complex; HEK293 CRF-R2/CRF-BP, calcium dye fluorescence (FLIPR); percent of saturating CRF peptide response; AID 588473; 0.46% of 350,000 active; activation, % at 13.2 µM;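 active = activation of at least 50%, plus an integration ratio under a set limit after plate pattern correction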;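 note: plate controls were neutral control wells without compound for no effect and CRF at EC100 for full effect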
CRFBP-R2 block: antagonists of CRF-binding protein/CRF-R2 receptor complex. 0.59% of 350,000 active. HEK293 CRF-R2/CRF-BP, CRF-induced calcium fluorescence. inhibition, % at 11.8 µM;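 active = inhibition of the ligand-induced calcium signal above about 50% at the single tested concentration, limit read from the data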
SKN-1 inh: blocks SKN-1 activity in C. elegans | C. elegans VP596 Pgst-4::GFP/RFP ratio, acrylamide-induced, 24 h | inhibition, % at 21.8 µM | 0.49% of 360,000 active;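 active = interference check ratio from 0.5 to 1.5 plus GFP to RFP signal ratio inhibition reaching or exceeding a fixed threshold, cut at about 30% in these data, passing the limit was not always enough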
H9c2 TAG inh: triacylglycerol accumulation inhibition | inhibition, % at 12.5 µM | H9c2 cells, Nile Red lipid (TAG) fluorescence; cells loaded with 200 µM oleic acid | AID 651582 | 0.66% of 230,000 active;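 active = pattern-corrected inhibition of lipid staining of at least 50% with the nuclear-stain viability signal not falling by more than 50%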;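 note: 0% = DMSO wells and 100% = triacsin C control wells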
Cardio protect: protects H9c2 cardiomyocytes from peroxide injury | H2O2 injury protection, ATPLite, 2 h | protection from H2O2 cell death, % at 20 µM | 0.63% of 360,000 active;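 active = compounds giving at least 50% protection of heart cells from peroxide-induced death in the single-dose screen, raw or plate-pattern-corrected value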;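 note: 0% = DMSO wells with peroxide and 100% = DMSO wells without peroxide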
hiPSC survival: hiPSC single-cell survival enhancement; ATPlite luminescence; 100% = ROCK inhibitor wells, 0% = DMSO; survival enhancement, % at 20 µM; 0.044% of 360,000 active; in the data active = survival enhancement above about 18%;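 note: cells exposed to compounds for 16 hours before the ATP read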
An asterisk follows results filed as active; · = no result given. Sampled rows, rich in hits. Any-hit rate of the full collection: about 2.5%.

SMILES	CRFBP-R2 agonist	CRFBP-R2 block	SKN-1 inh	H9c2 TAG inh	Cardio protect	hiPSC survival
CC1CCCN(CCCCOc2cccc(Br)c2)C1 (stereo not drawn)	-1.0	-4.1	1.7	4.5	0.3	-1.9
CC(/C=N/N1CCN(c2ccccc2)CC1)=C\c1ccco1	0.6	9.8	-3.8	·	-7.7	-0.6
Cn1c(=O)c2c(ncn2CC(=O)OCC(=O)Nc2ccc(F)cc2F)n(C)c1=O	1.3	4.5	13.3	8.1	2.6	-2.0
CC(N=Cc1cccc(O)c1O)c1ccccc1 (stereo not drawn)	0.7	-1.5	2.0	·	58.9*	-1.0
COC(=O)Cc1ccc(NC(=S)NCCC(C)C)cc1	-2.0	87.6*	9.1	·	-4.9	1.0
CC(CCc1ccco1)NC(=O)c1cccc2c1C(=O)N(C1CCCCC1)C2 (stereo not drawn)	0.8	51.3*	9.2	·	4.9	-0.8
CC1(C)Cc2c(C#N)c(NCC3CCCO3)nc(-c3ccco3)c2CO1 (stereo not drawn)	0.9	103.6*	2.3	11.5	-1.5	19.6*
Cc1noc(C)c1CSc1nc2ccccc2c(=O)n1-c1ccccc1	-1.5	12.5	19.3	18.1	26.8	3.5
CCOC(=O)[C@]12CCCC=C1N(Cc1ccccc1)C(=O)[C@H](CC(=O)NCc1cccc3ccccc13)C2	·	·	6.6	·	·	·
COc1cccc(/C=N/Nc2nc3ccccc3n3cnnc23)c1	-1.9	8.7	3.2	·	56.6*	0.4
Cc1cc(-c2ccccc2)nc(N/N=C/c2ccccc2)n1	-1.4	-5.2	3.8	·	-11.1	-0.8
Cc1ccc(S(=O)(=O)N(CC(=O)NCc2ccncc2)Cc2ccccc2F)cc1	-0.7	-7.2	-1.0	·	1.8	-0.3
O=C(Nc1ccccc1Br)C1CC(=O)N(c2ccc3c4c(cccc24)CC3)C1 (stereo not drawn)	1.9	-43.0	-9.6	·	21.2	-1.5
CCN(CC(=O)Nc1ccccc1C(F)(F)F)C(=O)c1ccc(NC(=O)c2cccs2)cc1	-0.3	3.0	47.5*	11.0	14.3	-1.1
COc1ccc(CCC(=O)Nc2ncc(C)s2)cc1	-2.9	-20.2	13.2	·	9.3	-0.7
Cc1ccccc1C(=O)Nc1scc(-c2ccc(Br)cc2)c1C(=O)O	-1.3	67.8*	-4.3	2.5	0.7	-0.7
Cc1cc(C)c(S(=O)(=O)n2ccc3ccccc32)c(C)c1	-0.5	58.3*	10.9	·	-24.8	-1.5
Cc1cc(-c2cccs2)c2c(N)c(C(=O)c3ccc4c(c3)OCO4)sc2n1	109.1*	-197.4	-24.5	·	-2.3	-0.7
CN(C)S(=O)(=O)c1ccc(-c2csc(N/N=C/c3ccco3)n2)cc1	4.0	-19.9	2.8	24.7	-6.7	-0.5
COc1ccc(CN2C(=O)c3ccccc3C2c2nnnn2C(C)C)cc1OC (stereo not drawn)	·	·	-5.7	·	·	0.4
Cc1cccc(C)c1OCc1cc(C(=O)N2CCN3CCCC3C2)no1 (stereo not drawn)	-0.7	-6.1	3.2	21.2	2.9	-0.5
COc1cccc(-c2cnc3c(NC(C)=O)cc(-c4ccc(OC)c(OC)c4)cn23)c1	·	·	12.0	-5.5	25.8	-0.8
CC1=CC(C)(C)N(C(=O)c2ccccc2)c2ccc(C)cc21	67.2*	-49.5	-3.7	0.0	-8.1	-0.4
COC(=O)C1CSc2[nH]c(=O)sc2C1c1ccc(O)c(OC)c1 (stereo not drawn)	-0.6	77.3*	-7.1	-31.4	8.8	1.8
C=CCn1c(CNc2ccccc2)nnc1SCC(=O)N/N=C/c1ccccc1O	0.3	-30.3	-12.1	0.0	62.6*	-0.2
SMILES	CRFBP-R2 agonist	CRFBP-R2 block	SKN-1 inh	H9c2 TAG inh	Cardio protect	hiPSC survival
COc1ccc(NC(=O)c2cc3c(=O)n(C)c4ccccc4c3n2C)cc1OC	-3.8	-33.6	4.2	19.6	50.0*	-3.4
O=C(CSc1n[nH]c(-c2ccco2)n1)Nc1ccccc1Cl	1.4	3.7	0.7	·	0.7	-0.3
O=C1S/C(=C/c2ccc(N3CCOCC3)o2)C(=O)N1Cc1ccc(F)cc1	114.3*	-132.1	9.8	·	2.2	2.1
CC(=O)N[C@@H](Cc1c[nH]c2ccccc12)C(=O)OCc1cc(C(F)(F)F)cc(C(F)(F)F)c1	1.8	-32.3	1.2	7.9	-10.3	-0.9
O=C(NCc1ccccc1)c1cc(C2COCCN2S(=O)(=O)c2ccccc2)on1 (stereo not drawn)	·	·	2.9	9.0	-6.3	2.9
OC(c1ccc2ccccc2c1)c1ncc(-c2ccc(C(F)(F)F)cc2)[nH]1 (stereo not drawn)	·	·	10.7	-4.7	-10.8	1.4
COc1ccc(NC(=O)C(NC(=O)c2ccc(=O)[nH]c2)c2ccc(C)cc2)cc1 (stereo not drawn)	-0.1	21.0	-8.8	·	-2.0	-2.1
CCOC(=O)/C(C#N)=C\c1ccc2c(c1)OCO2	-0.9	110.2*	-9.1	-31.1	-0.3	-0.9
C[C@@]12C(=O)Nc3cc(F)c(F)cc3C(=O)N1[C@H]1c3cc(Cl)ccc3OC[C@@H]1[C@@H]2c1ccccc1	-0.9	2.0	-16.5	63.0*	-8.2	5.7
COc1cc(/C=C/C(=O)OCC(=O)N(C)CC(=O)Nc2ccc(F)cc2)ccc1OC(F)F	0.5	-7.9	-9.7	9.4	5.6	-0.4
CC(OC(=O)Cc1n[nH]c(=O)c2ccccc12)C(=O)Nc1cccc([N+](=O)[O-])c1 (stereo not drawn)	-2.8	0.1	-3.5	-2.2	57.5*	-0.8
CCc1nc(N2CCN(C(=O)c3ccco3)CC2)c2oc3ccccc3c2n1	0.2	49.6	-0.1	·	50.8*	-0.9
O=C(NCCOc1ccc(F)cc1)C1CCC(=O)N(CCc2ccccn2)C1 (stereo not drawn)	1.8	9.7	-0.9	6.0	-5.8	-0.2
CN(CC(=O)Nc1cccc(F)c1)C(=O)c1cc(S(=O)(=O)N(C)C)ccc1N1CCCC1	2.1	-14.2	5.3	18.7	-0.9	0.3
Cc1cc(C)nc(SCC(=O)c2ccc(O)c(O)c2)n1	-1.6	-1.5	-1.0	11.8	18.1	0.4
O=C(NCc1cccc(C(F)(F)F)c1)c1ccc2nc([C@@H]3O[C@H](CO)[C@@H](O)[C@H]3O)[nH]c2c1	·	·	12.3	-10.0	-6.5	0.7
Cc1c(OCC(=O)NCCN2CCOCC2)ccc2c1oc(=O)c1ccccc12	0.3	-9.2	4.0	·	60.8*	0.1
N#C/C(=C\c1ccc2c(c1)OCO2)C(N)=S	1.3	5.1	13.6	10.8	2.0	-0.5
CC(C)(C)c1nn(-c2ccccc2)c2[nH]c(=O)c(CNCc3ccco3)cc12	3.0	-16.9	23.6	17.5	79.0*	-0.4
CC1CCN(CCNC(=O)C2CCCN(S(=O)(=O)c3cccc4nsnc34)C2)CC1 (stereo not drawn)	0.9	26.3	1.0	·	-4.3	-0.2
O=C(NCc1ccc(F)cc1)c1cccc2c1C(=O)c1ccc(N3CCC(N4CCCCC4)CC3)cc1S2(=O)=O	17.4	-35.9	4.8	-21.7	-4.5	-4.4
Nc1nc(CCl)nc(N(c2ccccc2)c2ccccc2)n1	-0.3	15.8	6.9	80.0*	0.7	3.2
